Laboratory results taken from the supplement of paper PMC10849652.
About 7,900 targets were measured; listed, in parts, are those with a hit and a random draw of the rest. About 0.6% of all pairs of compound and target were hits. A number with no mark means an inactive call.

What was measured:
Assay in all cases: log2 fold change, soluble protein after heating vs DMSO (PISA); higher = thermal stabilisation; K562 cells, 10 uM, 30 min; active = over 0.2 and 3.5 SD of the protein, either way, in both replicates (recomputed)
[1] = compound: CC[C@@H]1C(=O)N(C)c2cnc(Nc3ccc(C(=O)NC4CCN(C)CC4)cc3OC)nc2N1C1CCCC1
How it was run: (§1)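 For each measurement, 10 μM compound was applied for 30 min to K562 cells at 2×10^6 cells/mL. Aliquots were heated for 3 min across 48°C-58°C, pooled, and extracted in PBS with 0.5% NP-40 at 4°C; the supernatant after 21,000xg for 90 min was soluble protein. This was quantified by TMTpro 16plex LC-MS/MS with channel sums equalised, and thermal stability was reported relative to control samples from duplicates, on a log2 fold-change scale.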

volasertib = compound: CC[C@@H]1C(=O)N(C)c2cnc(Nc3ccc(C(=O)N[C@H]4CC[C@H](N5CCN(CC6CC6)CC5)CC4)cc3OC)nc2N1C(C)C [volasertib]
How it was run: as §1

[2] = compound: CC[C@H](C)N1C=C(C2=C(C=C(C=C21)C3=CN=C(C=C3)N4CCNCC4)C(=O)NCC5=C(C=C(NC5=O)C)C)C
How it was run: as §1

epoxomicin = compound: CC[C@H](C)[C@@H](C(=O)N[C@@H]([C@@H](C)O)C(=O)N[C@@H](CC(C)C)C(=O)[C@]1(CO1)C)NC(=O)[C@H]([C@@H](C)CC)N(C)C(=O)C [epoxomicin]
How it was run: as §1

[3] = compound: CCn1c(C(=O)N(C2CC2)C2CC2)cc2c3c(ncn3C)c(Nc3cc(C)n(C)n3)nc21
How it was run: as §1

[4] = compound: CCn1cc(-c2ccnc3[nH]c(-c4cccc(CN(C)C)c4)cc23)c(-c2ccc(NC(=O)N(C)C)cc2)n1
How it was run: as §1

[5] = compound: CN(C)CC(=O)Nc1ccc2[nH]c(=O)c3ccccc3c2c1
How it was run: as §1

rosiglitazone = compound: CN(CCOC1=CC=C(C=C1)C[C@H]2C(=O)NC(=O)S2)C3=CC=CC=N3 (racemic) [rosiglitazone]
How it was run: as §1

[6] = compound: CN1C2=C(C3=C1C(=O)N(N=C3)CC4=CC(=CC=C4)N)SC(=C2)S(=O)C
How it was run: as §1

[7] = compound: CN1CCC(CNc2ccc3ncc(-c4cccc(OC(F)(F)F)c4)n3n2)CC1
How it was run: as §1

UniProt P54709, sequence (P54709 whole entry, looked up): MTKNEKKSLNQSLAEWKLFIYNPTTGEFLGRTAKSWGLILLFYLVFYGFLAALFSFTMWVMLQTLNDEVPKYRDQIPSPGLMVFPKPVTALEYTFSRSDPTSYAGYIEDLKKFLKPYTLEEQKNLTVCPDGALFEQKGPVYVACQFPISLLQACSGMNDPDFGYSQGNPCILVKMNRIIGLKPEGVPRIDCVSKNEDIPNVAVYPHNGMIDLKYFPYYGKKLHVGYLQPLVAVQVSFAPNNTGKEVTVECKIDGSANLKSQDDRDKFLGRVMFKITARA
UniProt O43861, sequence (O43861 whole entry, looked up): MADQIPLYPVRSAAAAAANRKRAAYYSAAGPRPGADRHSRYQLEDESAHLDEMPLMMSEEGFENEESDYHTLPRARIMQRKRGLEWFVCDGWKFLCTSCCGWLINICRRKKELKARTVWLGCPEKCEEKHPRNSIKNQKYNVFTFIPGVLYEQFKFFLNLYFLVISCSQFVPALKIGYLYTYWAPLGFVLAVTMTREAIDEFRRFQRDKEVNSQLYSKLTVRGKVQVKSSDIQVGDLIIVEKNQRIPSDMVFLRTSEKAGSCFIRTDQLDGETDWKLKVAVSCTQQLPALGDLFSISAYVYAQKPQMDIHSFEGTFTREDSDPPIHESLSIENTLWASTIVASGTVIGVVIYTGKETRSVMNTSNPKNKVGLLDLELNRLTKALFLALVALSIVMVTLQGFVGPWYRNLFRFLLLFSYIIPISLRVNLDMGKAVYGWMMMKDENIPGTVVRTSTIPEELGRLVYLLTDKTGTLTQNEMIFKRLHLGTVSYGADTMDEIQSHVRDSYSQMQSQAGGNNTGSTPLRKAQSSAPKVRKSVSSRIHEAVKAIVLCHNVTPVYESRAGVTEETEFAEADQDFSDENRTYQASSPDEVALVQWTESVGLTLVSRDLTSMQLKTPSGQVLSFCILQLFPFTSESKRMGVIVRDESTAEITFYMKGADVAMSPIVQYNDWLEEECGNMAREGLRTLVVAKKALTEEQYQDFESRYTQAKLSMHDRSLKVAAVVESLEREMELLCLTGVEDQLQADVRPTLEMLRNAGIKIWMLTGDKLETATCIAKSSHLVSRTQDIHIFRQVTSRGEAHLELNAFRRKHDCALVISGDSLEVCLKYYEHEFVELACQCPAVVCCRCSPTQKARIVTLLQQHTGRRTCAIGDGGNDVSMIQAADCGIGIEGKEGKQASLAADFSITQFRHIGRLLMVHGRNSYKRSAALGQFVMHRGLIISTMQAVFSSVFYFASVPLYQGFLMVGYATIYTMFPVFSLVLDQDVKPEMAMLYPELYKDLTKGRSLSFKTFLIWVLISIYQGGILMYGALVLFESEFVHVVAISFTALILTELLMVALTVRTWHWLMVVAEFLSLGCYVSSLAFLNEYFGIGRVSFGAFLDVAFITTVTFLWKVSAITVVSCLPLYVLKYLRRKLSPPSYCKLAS
UniProt P30837, sequence (P30837 whole entry, looked up): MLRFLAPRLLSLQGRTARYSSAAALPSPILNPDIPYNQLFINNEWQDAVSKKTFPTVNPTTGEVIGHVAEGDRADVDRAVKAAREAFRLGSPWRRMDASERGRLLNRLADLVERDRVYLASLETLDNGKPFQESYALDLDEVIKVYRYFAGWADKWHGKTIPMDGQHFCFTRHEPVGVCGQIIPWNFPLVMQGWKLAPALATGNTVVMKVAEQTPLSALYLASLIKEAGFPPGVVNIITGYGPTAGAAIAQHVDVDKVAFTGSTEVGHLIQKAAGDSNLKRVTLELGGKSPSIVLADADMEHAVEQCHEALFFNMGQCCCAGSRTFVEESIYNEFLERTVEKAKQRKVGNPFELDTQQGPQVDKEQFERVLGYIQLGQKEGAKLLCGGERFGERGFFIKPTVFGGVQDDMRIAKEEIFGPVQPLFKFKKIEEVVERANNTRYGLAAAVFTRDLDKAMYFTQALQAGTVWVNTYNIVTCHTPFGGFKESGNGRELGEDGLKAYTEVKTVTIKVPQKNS
UniProt P05091, sequence (P05091 whole entry, looked up): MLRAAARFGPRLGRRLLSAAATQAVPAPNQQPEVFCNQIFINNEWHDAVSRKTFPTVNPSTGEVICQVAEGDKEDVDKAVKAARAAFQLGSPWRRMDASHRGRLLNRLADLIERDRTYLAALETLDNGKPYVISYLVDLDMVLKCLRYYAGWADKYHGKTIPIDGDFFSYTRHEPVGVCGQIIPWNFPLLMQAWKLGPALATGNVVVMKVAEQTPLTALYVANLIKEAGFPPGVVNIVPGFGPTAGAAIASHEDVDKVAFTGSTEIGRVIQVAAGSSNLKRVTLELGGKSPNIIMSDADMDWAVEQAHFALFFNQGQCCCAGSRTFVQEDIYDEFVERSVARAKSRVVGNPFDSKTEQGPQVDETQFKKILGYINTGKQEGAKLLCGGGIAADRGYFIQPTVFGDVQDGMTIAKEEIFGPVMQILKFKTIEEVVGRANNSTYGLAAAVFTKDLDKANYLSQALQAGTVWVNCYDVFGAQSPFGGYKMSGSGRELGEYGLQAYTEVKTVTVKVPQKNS
UniProt Q5T9A4, sequence (Q5T9A4 whole entry, looked up): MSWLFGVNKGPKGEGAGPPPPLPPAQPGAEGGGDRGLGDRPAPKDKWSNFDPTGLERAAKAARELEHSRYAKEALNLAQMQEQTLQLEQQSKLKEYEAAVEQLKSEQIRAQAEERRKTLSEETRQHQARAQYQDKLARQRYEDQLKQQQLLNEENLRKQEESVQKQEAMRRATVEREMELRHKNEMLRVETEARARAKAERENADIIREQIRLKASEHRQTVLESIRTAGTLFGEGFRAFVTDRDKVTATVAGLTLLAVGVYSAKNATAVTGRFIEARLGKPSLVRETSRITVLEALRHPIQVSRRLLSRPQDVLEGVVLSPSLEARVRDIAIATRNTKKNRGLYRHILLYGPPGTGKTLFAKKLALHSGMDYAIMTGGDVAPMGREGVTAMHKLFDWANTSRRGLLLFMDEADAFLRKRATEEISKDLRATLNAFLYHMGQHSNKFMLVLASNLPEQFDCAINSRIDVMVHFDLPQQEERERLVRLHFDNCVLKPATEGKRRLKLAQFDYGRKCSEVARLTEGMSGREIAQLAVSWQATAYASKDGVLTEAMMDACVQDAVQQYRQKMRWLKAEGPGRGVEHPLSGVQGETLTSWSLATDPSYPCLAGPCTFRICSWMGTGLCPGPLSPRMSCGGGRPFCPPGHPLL
UniProt Q92560, sequence (Q92560 whole entry, looked up): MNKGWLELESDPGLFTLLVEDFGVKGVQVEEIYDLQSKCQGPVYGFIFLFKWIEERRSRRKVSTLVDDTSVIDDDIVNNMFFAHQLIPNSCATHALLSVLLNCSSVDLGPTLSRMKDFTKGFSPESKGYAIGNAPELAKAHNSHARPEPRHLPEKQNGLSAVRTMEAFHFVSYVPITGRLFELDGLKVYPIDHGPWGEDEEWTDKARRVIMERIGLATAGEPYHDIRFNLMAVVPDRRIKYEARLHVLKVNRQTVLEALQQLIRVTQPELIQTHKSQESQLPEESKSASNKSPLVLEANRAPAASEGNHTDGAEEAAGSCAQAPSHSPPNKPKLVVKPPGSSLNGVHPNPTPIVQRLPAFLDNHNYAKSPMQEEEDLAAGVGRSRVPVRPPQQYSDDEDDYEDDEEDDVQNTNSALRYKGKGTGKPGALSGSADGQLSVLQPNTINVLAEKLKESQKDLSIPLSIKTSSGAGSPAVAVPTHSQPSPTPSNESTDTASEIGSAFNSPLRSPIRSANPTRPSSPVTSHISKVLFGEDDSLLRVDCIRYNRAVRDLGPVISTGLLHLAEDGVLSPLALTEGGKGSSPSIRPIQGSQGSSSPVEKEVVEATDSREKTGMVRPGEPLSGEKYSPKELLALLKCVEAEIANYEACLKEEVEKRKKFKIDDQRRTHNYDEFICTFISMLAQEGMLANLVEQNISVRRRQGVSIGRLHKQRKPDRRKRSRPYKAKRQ
UniProt Q16864, sequence (Q16864 whole entry, looked up): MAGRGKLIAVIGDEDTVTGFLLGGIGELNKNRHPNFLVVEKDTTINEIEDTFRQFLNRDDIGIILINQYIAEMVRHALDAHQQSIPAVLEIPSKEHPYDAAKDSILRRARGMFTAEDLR
UniProt Q9Y3D8, sequence (Q9Y3D8 whole entry, looked up): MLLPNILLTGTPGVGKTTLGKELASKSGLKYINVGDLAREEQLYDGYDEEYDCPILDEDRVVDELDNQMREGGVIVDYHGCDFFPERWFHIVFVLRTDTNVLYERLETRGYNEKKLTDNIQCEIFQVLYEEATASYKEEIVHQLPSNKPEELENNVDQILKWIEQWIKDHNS
UniProt O00244, sequence (O00244 whole entry, looked up): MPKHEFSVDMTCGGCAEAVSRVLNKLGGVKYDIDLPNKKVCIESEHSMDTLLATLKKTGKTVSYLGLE
UniProt Q4G176, sequence (Q4G176 whole entry, looked up): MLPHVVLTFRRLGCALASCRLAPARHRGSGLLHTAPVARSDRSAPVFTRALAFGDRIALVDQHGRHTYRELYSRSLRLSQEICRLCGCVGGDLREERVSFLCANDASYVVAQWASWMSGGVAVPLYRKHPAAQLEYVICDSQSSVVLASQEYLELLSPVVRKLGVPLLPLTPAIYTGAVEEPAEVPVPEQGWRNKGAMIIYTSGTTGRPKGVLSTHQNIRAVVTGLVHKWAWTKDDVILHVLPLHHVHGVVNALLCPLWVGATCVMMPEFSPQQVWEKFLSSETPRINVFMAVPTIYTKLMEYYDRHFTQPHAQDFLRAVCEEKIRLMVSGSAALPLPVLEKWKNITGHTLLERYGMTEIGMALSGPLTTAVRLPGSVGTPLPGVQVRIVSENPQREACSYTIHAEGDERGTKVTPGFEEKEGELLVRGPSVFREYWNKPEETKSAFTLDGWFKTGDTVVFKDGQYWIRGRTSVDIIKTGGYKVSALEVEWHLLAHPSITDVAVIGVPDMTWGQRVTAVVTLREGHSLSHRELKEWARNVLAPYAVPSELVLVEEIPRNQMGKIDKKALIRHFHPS
UniProt P53680, sequence (P53680 whole entry, looked up): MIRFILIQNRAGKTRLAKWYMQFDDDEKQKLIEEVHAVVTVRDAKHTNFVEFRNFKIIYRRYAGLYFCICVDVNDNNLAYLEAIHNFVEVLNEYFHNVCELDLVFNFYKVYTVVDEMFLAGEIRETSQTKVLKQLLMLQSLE

Target | log2 fold change [1] | log2 fold change (volasertib) | log2 fold change [2] | log2 fold change (epoxomicin) | log2 fold change [3] | log2 fold change [4] | log2 fold change [5] | log2 fold change (rosiglitazone) | log2 fold change [6] | log2 fold change [7]
ACSF3 (UniProt Q4G176) | -0.014 | -0.093 | 0.039 | 0.152 | 0.034 | -0.17 | 0.008 | 0.125 | 0.016 | -0.116
ANKRD29 (UniProt Q8N6D5) | -0.021 | -0.27 | -0.152 | 0 | -0.137 | -0.233 | 0.025 | 0.111 | -0.039 | -0.043
ATP6V0A2 (UniProt Q9Y487) | -0.039 | -0.039 | 0.067 | 0.043 | 0.007 | 0.028 | -0.034 | -0.037 | 0.006 | -0.169
AP2S1 (UniProt P53680) | 0.035 | 0.018 | -0.024 | -0.022 | 0.023 | -0.008 | -0.071 | 0.02 | -0.005 | 0.037
ARFIP1 (UniProt P53367) | -0.008 | -0.184 | 0.113 | -0.003 | -0.101 | 0.083 | -0.011 | 0.856 | -0.053 | -0.421
AK6 (UniProt Q9Y3D8) | -0.304 | -0.438 (active) | -0.001 | 0.08 | -0.081 | -0.007 | 0.148 | 0.074 | 0.027 | -0.322
ARFGEF1 (UniProt Q9Y6D6) | -0.022 | -0.248 | 0.01 | 0.033 | -0.007 | 0.011 | -0.005 | 0.045 | -0.037 | -0.046
ALG3 (UniProt Q92685) | 0.005 | -0.164 | 0.02 | 0.039 | -0.022 | -0.037 | -0.002 | 0.049 | -0.028 | 0.033
AKT1 (UniProt P31749) | 0 | -0.503 | 0.068 | 0.158 | -0.119 | -0.08 | 0.133 | 0.257 | 0.107 | 0.222
ABHD11 (UniProt Q8NFV4) | -0.077 | -0.127 | -0.003 | 0.272 | 0.045 | 0.086 | 0.007 | -0.016 | -0.033 | -0.126
AARSD1 isoform 3 (UniProt Q9BTE6) | -0.081 | -0.27 (active) | 0.019 | 0.083 | 0.009 | -0.01 | 0.037 | 0.05 | 0.02 | 0.021
ATOX1 (UniProt O00244) | 0.009 | 0 | -0.015 | 0.107 | 0.016 | -0.079 | 0.056 | 0.012 | -0.023 | 0.094
BCAP29 isoform 2 (UniProt Q9UHQ4) | 0.022 | 0.085 | -0.072 | -0.096 | 0.082 | -0.011 | -0.008 | 0.045 | -0.044 | 0.05
ALDH1B1 (UniProt P30837) | -0.036 | 0.05 | -0.005 | 0.032 | -0.05 | -0.113 | 0.001 | 0.048 | -0.095 | 0.058
AGRN (UniProt O00468) | 0.042 | -0.001 | 0.005 | 0.065 | -0.018 | 0.053 | 0.016 | -0.012 | 0.062 | -0.02
APLP2 (UniProt Q06481) | 0.076 | -0.04 | -0.092 | 0.017 | 0.089 | 0.006 | -0.106 | -0.026 | -0.004 | 0.179
BAP1 (UniProt Q92560) | -0.037 | 0.13 | 0 | -0.092 | -0.019 | 0.101 | -0.093 | 0.021 | 0.047 | 0.055
ATP1B3 (UniProt P54709) | 0.06 | 0.094 | -0.022 | -0.033 | 0.04 | -0.028 | 0.012 | -0.011 | -0.063 | 0.168
ARHGAP1 (UniProt Q07960) | 0.014 | -0.027 | 0.021 | 0.013 | -0.006 | -0.082 | -0.007 | 0.03 | -0.014 | 0.19
AAR2 (UniProt Q9Y312) | -0.032 | -0.016 | -0.03 | 0.037 | -0.038 | 0.106 | -0.001 | 0 | -0.087 | -0.096
ALDH2 (UniProt P05091) | -0.025 | 0.06 | -0.009 | -0.038 | -0.017 | -0.042 | 0.029 | 0.058 | -0.048 | -0.006
ATAD3A isoform 2 (UniProt Q9NVI7) | -0.145 | -0.202 | 0.038 | 0.05 | -0.055 | 0.033 | 0.018 | 0.007 | 0.177 | -0.319 (active)
ARL2BP (UniProt Q9Y2Y0) | -0.222 | -0.682 (active) | 0.023 | -0.008 | -0.022 | -0.048 | 0.032 | 0.019 | -0.062 | -0.183
ATAD3B (UniProt Q5T9A4) | -0.076 | -0.167 | 0.093 | -0.045 | -0.018 | 0.112 | -0.026 | 0.005 | 0.167 | -0.339 (active)
ABHD16A (UniProt O95870) | 0.134 | 0.079 | -0.01 | -0.008 | -0.092 | -0.09 | -0.018 | -0.003 | -0.076 | 0.283
AURKA (UniProt O14965) | 0.017 | 0.134 | -0.022 | 0.113 | 0.004 | 0.733 (active) | 0 | -0.015 | 0.029 | 0.14
ATP9B (UniProt O43861) | -0.002 | -0.15 | -0.125 | 0.055 | -0.204 | -0.023 | 0.013 | 0.08 | 0.013 | -0.109
AKR1C3 (UniProt P42330) | 0.011 | 0.009 | -0.01 | 0 | 0.131 | -0.247 | 0.067 | -0.06 | -0.127 | 0.214
ATP6V1F isoform 2 (UniProt Q16864) | 0.01 | -0.036 | -0.043 | 0.525 (active) | -0.02 | 0.02 | 0.165 | 0.003 | 0.033 | 0.056
ARL3 (UniProt P36405) | 0.036 | 0.046 | 0.001 | -0.01 | -0.001 | -0.005 | -0.014 | 0.008 | -0.098 | -0.018
